Data on 40 compounds can be found in PubChem BioAssay (NCATS).

The structures appear in SMILES notation. Inconclusive results are not listed. Unmarked numbers belong to inactive results. The source made the active and inactive calls. Calls follow the shape of the dose curve; as a rule, active = well fitted cell-killing curve with a large enough effect; inconclusive = small, poorly fitted or top-dose-only effect, or effect the other way; inactive = no such curve, though single readings can be large or run the other way.
Potency is read from the fitted curve at half-maximal effect.

The experiment in a line: Quantitative High-Throughput drug screen in 47 multiple myeloma cell lines against the NCATS MIPE library collection: OCIMY1_PLB cell viability assay (AID 1918979). Also: nearly all actives have a fitted effect of over 35% in size. The settings on record: OCI-MY1 myeloma viability, CellTiter-Glo ATP, 48 h; series mostly up to 45.8 µM; viability: at the top concentration. From the text: PI: Beverly A. Mock Ph.D.
Laboratory of Cancer Biology and Genetics,
Center for Cancer Research, National Cancer Institute,
National Institute of Health, Bethesda, Maryland
Drug resistance and disease progression are common in multiple myeloma (MM) patients, underscoring the need for new therapeutic combinations. […] We hypothesized that effective combinations would reduce MYC expression and enhance p16 activity. […] These preclinical data identify potentially useful drug combinations for evaluation in drug-resistant MM and reveal potential mechanisms of combined drug sensitivity.
Described herein is the primary MIPE qHTS used to cherrypick compounds. Validated compounds were then further tested for potential synergistic activiy.
[1] Peat TJ, Gaikwad SM, Dubois W, Gyabaah-Kessie N, Zhang S, Gorjifard S, Phyo Z, Andres M, Hughitt VK, Simpson RM, Miller MA, Girvin AT, Taylor A, Williams D, D'Antonio N, Zhang Y, Rajagopalan A, Flietner E, Wilson K, Zhang X, Shinn P, Klumpp-Thomas C, McKnight C, Itkin Z, Chen L, Kazandijian D, Zhang J, Michalowski AM, Simmons JK, Keats J, Thomas CJ, Mock BA. Drug combinations identified by high-throughput screening promote cell cycle transition and upregulate Smad pathways in myeloma. Cancer Lett. 2023 Aug 1;568:216284. doi: 10.1016/j.canlet.2023.216284. Epub 2023 Jun 24. PMID: 37356470; PMCID: PMC10408729.
SEQUENCE No. (e.g., 1, 2, 3, etc.); […] (e.g., Cells, Incubation, Reagent, etc.); VALUE and DESCRIPTION.
1; Cells; 5 uL; white, solid bottom 1536-well Greiner assay plate.
2; Compounds; 23 nL; Kalypsis pin tool (Wako USA) equipped with a 1536-well pin head to transfer to the assay plates.
3; Incubation; 48 hours; 37C incubation.
4; Reagent;5uL; CellTiter Glo (Promega).
5; Detector; 425V; Luminescence; Viewlux PerkinElmer.
NOTES (numbers refer to Sequence numbers above)
1. The cell-based screening methods employed in this study were like those previously published. Briefly, the corresponding myeloma cell lines were screened in 1,536-well plates with 500 cells, 5-uL per well for inhibition of cell viability (assessed by measuring ATP levels with CellTiterGlo).
2. NCATS MIPE 4.0 library of approved and investigational drugs were added using the Kalypsis pin tool. Wells treated with DMSO only for 100% viability and media only for 0% viability were used as controls.
3. The assay plates were covered and incubated for 48 hours in a 37C, 5% CO2 incubator with controlled humidity.
4. After 48 hours, CellTilter-GloTM luminescent substrate mix (Promega) reagent was added to the assay plate and plates we incubated for 5 min at room temperature.
5. Signal was measured as median relative luminescence units on a ViewLux (PerkinElmer) multiplate reader.
[1] Heske CM, Davis MI, Baumgart JT, Wilson K, Gormally MV, Chen L, Zhang X, Ceribelli M, Duveau DY, Guha R, Ferrer M, Arnaldez FI, Ji J, Tran HL, Zhang Y, Mendoza A, Helman LJ, Thomas CJ. Matrix Screen Identifies Synergistic Combination of PARP Inhibitors and Nicotinamide Phosphoribosyltransferase (NAMPT) Inhibitors in Ewing Sarcoma. Clin Cancer Res. 2017 Dec 1;23(23):7301-7311. doi: 10.1158/1078-0432.CCR-17-1121. Epub 2017 Sep 12. PMID: 28899971; PMCID: PMC6636827.
On the technique in general: ATP-based viability assays read luminescence as a measure of living cells.
For `Cc1ccc(NC(=O)Nc2cc(C(F)(F)F)ccc2F)cc1Nc1ccc2c(c1)NC(=O)C2=Cc1ccc[nH]1`, the Potency is 23.5 µM (active).
As a reminder, the viability is a read-out of living cells in per cent, often relative to untreated cells. As to `C[C@@H]1C[C@H]2[C@@H]3CCC4=CC(=O)C=C[C@]4(C)[C@@]3(F)[C@@H](O)C[C@]2(C)[C@@]1(O)C(=O)CO`, the “viability” value is 116%.
The same measure, in the same setting: the same measure for `COc1ccc(C=CC(=O)Nc2ccccc2C(=O)O)cc1OC`: 128%.
Regarding `CC(C)CN(C[C@H](O)[C@H](Cc1ccccc1)NC(=O)O[C@H]1CCOC1)S(=O)(=O)c1ccc(N)cc1`, the “viability” value is 98.3%.
Consider `CN(C)CC[C@H](CSc1ccccc1)Nc1ccc(S(=O)(=O)NC(=O)c2ccc(N3CCN(Cc4ccccc4-c4ccc(Cl)cc4)CC3)cc2)cc1[N+](=O)[O-]`, for which the Potency is 3.72 µM (active).
For `C[C@@H]1O[C@@H](O[C@H]2CC[C@@]3(C)[C@H](CC[C@@H]4[C@H]3C[C@@H](O)[C@]3(C)[C@@H](C5=CC(=O)OC5)CC[C@]43O)C2)C[C@H](O)[C@@H]1O[C@H]1C[C@H](O)[C@H](O[C@H]2C[C@H](O)[C@@H](O)[C@@H](C)O2)[C@H](C)O1` (stereo in doubt), the Potency is 0.241 µM (active).
`CN(C)c1nc(Cc2ccc(NC(=O)c3ccc(C(F)(F)F)cc3)cc2)nc(N(C)C)c1CC(=O)O`: the “viability” value is 110%.
In the case of `OC[C@H]1O[C@@H](OCCc2ccc(O)cc2)[C@H](O)[C@@H](O)[C@H]1O`, the “viability” value was 104%.
As to `COc1ccc(-c2cc(=O)c3c(O)cc(O[C@@H]4O[C@H](CO[C@@H]5O[C@@H](C)[C@H](O)[C@@H](O)[C@@H]5O)[C@@H](O)[C@H](O)[C@@H]4O)cc3o2)cc1O`, the “viability” value is 118%.
Regarding `CC(C)(C)c1nc(-c2cccc(NS(=O)(=O)c3c(F)cccc3F)c2F)c(-c2ccnc(N)n2)s1`, the “viability” value is 103%.
Take `CC1=C[C@@H]2[C@@H]([C@@H](O)C[C@@]3(C)[C@H]2C[C@@H](C)[C@]3(O)C(=O)CO)[C@@]2(C)Cc3cnn(-c4ccccc4)c3C=C12`: the Potency was 23.5 µM (active).
As to `Cc1nc(C(=O)NCC(=O)O)c(O)c2ccc(Oc3ccccc3)cc12`, the “viability” value was 111%.
`CNc1nc(-c2ccc3c(N)n[nH]c3c2)cc(N2C[C@@H](C(=O)NC3CCCCC3)CC[C@@H]2C)n1`: the Potency is 18.7 µM (active).
On to `COc1ccc(-c2nc3ccc(C4=NNC(=O)CC4C)cc3[nH]2)cc1` (stereo not given), for which the “viability” value was 114%.
In the case of `CON(C)C(=O)N1N=C(c2cc(F)ccc2F)S[C@]1(CCCN)c1ccccc1`, the “viability” value was 56.2%.
As for `CNc1nc(Nc2ccc(C(=O)N3CCOCC3)cc2OC)ncc1Cl`, the “viability” value is 95.9%.
For the compound `COc1ccnc(CS(=O)c2nc3ccc(OC(F)F)cc3[nH]2)c1OC` (stereo not given), the “viability” value was 111%.
Consider `CC1(C)[C@H]2CC[C@]3(C)[C@@H](C(=O)C=C4[C@@H]5C[C@@](C)(C(=O)O)CC[C@]5(C)CC[C@]43C)[C@@]2(C)CC[C@@H]1O`, for which the “viability” value was 121%.
For the compound `CC(=O)OCC(=O)[C@@]12OC(C)(C)O[C@H]1C[C@H]1[C@@H]3C[C@H](F)C4=CC(=O)C=C[C@]4(C)[C@@]3(F)[C@@H](O)C[C@@]12C`, the “viability” value is 106%.
Turning to `CC(C)n1c(C=C[C@H](O)C[C@H](O)CC(=O)O)c(-c2ccc(F)cc2)c2ccccc21`, the “viability” value is 96.4%.
Regarding `COc1cc2c(cc1OC)[C@@H]1Cc3ccc(OC)c(OC)c3CN1CC2`, the “viability” value was 86.8%.
On the same count and under the same terms, the same measure for `O=C1NC(=O)C(c2cnc3ccccn23)=C1c1cn2c3c(cccc13)CN(C(=O)N1CCOCC1)CC2`: 89.3%.
Consider `CN(C(Cc1ccc(OS(=O)(=O)c2cccc3cnccc23)cc1)C(=O)N1CCN(c2ccccc2)CC1)S(=O)(=O)c1cccc2cnccc12` (stereo not given), for which the Potency is 7.43 µM (active).
Still for that read-out and setting: the same measure for `CN1CC(=O)NC1=NC(=O)Nc1cccc(Cl)c1`: 26.4 µM (active).
Regarding `Cc1ccc2c(c1)c1c(n2CCc2ccc(C)nc2)CCN(C)C1`, the “viability” value was 102%.
For `O=C1CN2Cc3c(ccc(Cl)c3Cl)N=C2N1`, the “viability” value is 107%.
Regarding `O=C(Nc1ncc(SCCN2CCCC2)s1)[C@]1(c2ccc(S(=O)(=O)C3CC3)cc2)C[C@@H]1C1CCCCC1`, the Potency was 26.4 µM (active).
As for `CO[C@H]1C=CO[C@@]2(C)Oc3c(C)c(O)c4c(O)c(c(C=NN5CCN(C)CC5)c(O)c4c3C2=O)NC(=O)C(C)=CC=C[C@H](C)[C@H](O)[C@@H](C)[C@@H](O)[C@@H](C)[C@H](OC(C)=O)[C@H]1C`, the “viability” value is 111% [at 15.3 µM].
In the case of `CCC=CC[C@H]1C(=O)CC[C@@H]1CC(=O)OC`, the “viability” value was 113%.
For the compound `CC1=C(CC(=O)O)c2cc(F)ccc2C1=Cc1ccc(S(C)=O)cc1` (stereo not given), the “viability” value is 92.5%.
Regarding `Cc1cc2c(cc1C1(c3ccc(C(=O)O)cn3)CC1)C(C)(C)CCC2(C)C`, the Potency was 0.0015 µM (active).
With `COc1nccc(-c2c(-c3ccc(F)cc3)ncn2C2CCC(O)CC2)n1` (stereo not given), the “viability” value is 85.6%.
For `N#CC1(c2cccc(C(=O)Nc3cc(Oc4ccc5nc(NC(=O)C6CC6)sc5n4)ccc3F)c2Cl)CC1`, the Potency was 0.332 µM (active).
Turning to `O=C(O)C1=CO[C@@H](O[C@@H]2O[C@H](CO)[C@H](O)[C@H](O)[C@H]2O)[C@@H]2C(CO)=CC[C@H]12`, the “viability” value is 128%.
For `CC[C@H](C=C[C@@H](C)[C@H]1CC[C@H]2[C@@H]3CC=C4C[C@@H](O)CC[C@]4(C)[C@@H]3CC[C@]12C)C(C)C`, the “viability” value is 116% [at 23.2 µM].
Take `O=[N+]([O-])c1ccc(Nc2ccccc2-c2ccccc2)c2nonc12`: the “viability” value is 107%.
For the compound `CC[C@]1(O)C[C@H]2CN(CCC3=c4ccccc4=N[C]3[C@@](C(=O)OC)(c3cc4c(cc3OC)N(C)[C@H]3[C@@](O)(C(N)=O)[C@H](O)[C@]5(CC)C=CCN6CC[C@]43[C@@H]65)C2)C1`, the Potency was 0.662 µM (active).
`NC(=O)c1ccc(N(C(N)=O)c2c(F)cccc2F)nc1-c1ccc(F)cc1F`: the “viability” value is 96.1%.
Regarding `CC(=O)OCC(=O)[C@@]1(O)CC[C@H]2[C@@H]3CCC4=CC(=O)C=C[C@]4(C)[C@@H]3[C@@H](O)C[C@@]21C`, the “viability” value is 91.4%.
Regarding `COc1ccc2c(c1)CC[C@H]1[C@@H]2CC[C@]2(C)[C@@H](NCCCCCCN3C(=O)C=CC3=O)CC[C@H]12`, the “viability” value is 104%.
